The list is not random: actives were taken first. Their share in the collection is about 1.7%.
Mtb hypoxia rep = inhibitors of hypoxia-regulated fluorescent reporter in Mycobacterium tuberculosis; M. tuberculosis hypoxia-regulated fluorescent reporter, fluorescence; fluorescence inhibition, % (concentration not given with the values); 300,000 tested, 0.1% active; in the data active means fluorescence inhibition mostly above about 23%, no sharp cut-off; inactive means mostly below about 17%
RecA splice inh = Mtb RecA intein splicing inhibition; P9WHJ3; cell-free RecA intein splicing, fluorescence; 290,000 tested, 0.75% active; AID 2221; inhibition, % (concentration not given with the values); in the data active means inhibition above about 30%; inconclusive means no clear call, values can overlap the other calls;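 further: 0% = vehicle wells and 100% = reference inhibitor control wells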
CCHF vOTU inh-1 = blocks the CCHF virus ovarian tumor domain protease | inhibition, % at 11.5 µM | CCHFV vOTU protease, Pep-AMC fluorescence | 370,000 tested, 0.55% active; further: 0% = vehicle wells with enzyme and 100% = no enzyme wells
Mtb bLac sens = beta-lactam sensitization of Mtb H37Rv; M. tuberculosis H37Rv growth with meropenem, percent inhibition; inhibition, % at 25 µM; 330,000 tested, 0.27% active; AID 434955; call rule not given here;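 further: growth measured after seven days incubation then overnight dye step; 0% = bacteria only wells and 100% = bacteria with antibiotic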
PfHsp40 rescue = compounds rescuing yeast from Plasmodium falciparum HSP40 toxicity; S. cerevisiae expressing PfHsp40, growth rescue, ATP luminescence; growth rescue, % at 12.5 µM; 340,000 tested, 0.68% active; in the data active means growth rescue above about 28%, passing the limit was not always enough; inconclusive means no clear call, values can overlap the other calls;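 further: yeast W303a lacking pdr1 and pdr3 grown in galactose medium; growth measured after three days at 30 °C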
GFP chromophore = counter-screen GFP chromophore formation inhibition. shares compounds with RecA splice inh. cell-free GFP chromophore formation, fluorescence. EC50, µM. 2,100 tested, 83% active. AID 434968; call rule not given here
CCHF vOTU inh-2 = CCHFV vOTU protease inhibition, confirmation. shares compounds with CCHF vOTU inh-1. Recombinant CCHFV vOTU, Pep-AMC fluorescence. inhibition, % at 11.5 µM. 1,900 tested, 17% active. AID 686976
* marks the source's active call; other numbers are inactive results; i = inactive; ? = inconclusive; · = not tested or not shown. Unless noted, no stated cut-off is given here; in the data, active means inhibition above about 30%; inactive means the rest.

SMILES | Mtb hypoxia rep | RecA splice inh | CCHF vOTU inh-1 | Mtb bLac sens | PfHsp40 rescue | CCHF vOTU inh-2 | others
C[C@@H]1CN([C@H](C)CO)C(=O)c2cc(Br)cnc2O[C@H]1CN(C)C(=O)c1ccccc1 | · | · | 34* | · | · | -19
COc1ccccc1NC(=O)c1cc(Cl)ccc1NC(=O)c1ccco1 | · | -2 | 0 | 0 | -1 | ·
CC1=NN(c2ccc(C)cc2)C(=O)/C1=C\C=C\c1ccccc1 | 8 | 0 | -2 | 95 | 1 | ·
Cc1ccccc1C(NC(=O)OC(C)(C)C)C(=O)OC(C)(C)C (stereo unspecified) | 3 | · | · | · | · | ·
COCCCNC(=S)NN=Cc1ccc(O)cc1O | 7 | · | · | · | · | ·
O=C1C2=C(c3ccccc31)[N+](=O)C1CCCCC1N2[O-] (stereo unspecified) | · | 82* | 57* | 5 | 0 | 29 | GFP chromophore=7.9*
Cc1nc2c(=O)n(C)c(=O)nc-2n(C)n1 | · | 98* | 102* | 100 | -1 | 99* | GFP chromophore=0.12*
O=[N+]([O-])c1cc(-c2ccccc2)cc([N+](=O)[O-])c1O | 16 | · | 6 | · | ? | ·
CN(CC(Cc1ccccc1)N(CC(Cc1cccc2ccccc12)N(CCc1ccccc1)N=O)N=O)N=O (stereo unspecified) | 17 | · | · | · | · | ·
NC(=O)C1C(=O)c2ccccc2C1(C[N+](=O)[O-])c1ccccc1 (stereo unspecified) | -3 | · | 46* | · | -1 | -1
COc1ccc(C=NNC(=O)c2cc(C34CC5CC(CC(C5)C3)C4)[nH]n2)cc1OC | 0 | · | · | · | · | ·
CC(=O)N(Cc1ccc(F)cc1)C1=C(NCCc2ccccc2)C(=O)c2ccccc2C1=O | · | 78* | 87* | 100 | -1 | 63* | GFP chromophore=11*
Cc1ccc(/C(O)=C2/C(=O)C(=O)N(CCN3CCOCC3)C2c2cccnc2)cc1 (stereo unspecified) | -7 | -3 | 0 | 9 | 1 | ·
Cc1oc2c(c1C(=O)N1CCC(C)CC1)C(=O)c1ccccc1C2=O | 11 | 79* | 32* | 3 | · | 16 | GFP chromophore=8.5*
Cc1ccc(NC2=C(N3CCCCC3)C(=O)c3ccccc3C2=O)cc1 | 11 | 67* | 96* | 1 | 3 | 85* | GFP chromophore=9.5*
Cc1ccc(O)c(N=CC2=C(O)c3ccccc3C2=O)c1 | 6 | 87* | 31* | 22 | -1 | 10 | GFP chromophore=3.4*
CCN1C(=O)C2C(c3ccc(-c4ccc(Cl)c(Cl)c4)c(OC)c3)N3CCC[C@@]3(C(=O)OC)C2C1=O (stereo partly specified) | 12 | · | · | · | · | ·
COc1ccc(-c2sc3ccccc3c2-c2ccc(O)cc2)cc1 | · | · | 2 | 0 | ? | ·
COc1ccc(NC(=O)ON=Cc2ccc(N(C)C)cc2)cc1 | 7 | · | · | · | · | ·
CCCCC[C@@H](C)N1C[C@H](COCc2ccccc2)Oc2cc(N3CCC[C@@H]3COC)ccc2S1(=O)=O | · | · | 9 | · | · | ·
O=C(/C=C/c1ccc(O)cc1)c1ccc(NC2=C(N3CCCCC3)C(=O)c3ccccc3C2=O)cc1 | 8 | 57* | 84* | 96 | -1 | 60* | GFP chromophore=6.1*
COC(=O)NN=C(CCC(=O)O)c1cccs1 | 14 | · | · | · | · | ·
CN(C)c1ccc(-c2ccc(C3C4C=CCC[C@@]4(C)C(=O)N3Cc3ccccc3)c(F)c2)cc1 (stereo partly specified) | 7 | · | · | · | · | ·
CC(C)C(=O)Nc1nc(-c2ccc(S(=O)(=O)N3CCOCC3)cc2)cs1 | -9 | 0 | -4 | 3 | 1 | ·
O=C1C=C(Nc2ccccc2O)c2ccccc2C1=O | 13 | 95* | 97* | 98 | 74* | 74* | GFP chromophore=>38
SMILES | Mtb hypoxia rep | RecA splice inh | CCHF vOTU inh-1 | Mtb bLac sens | PfHsp40 rescue | CCHF vOTU inh-2 | others
COC(=O)C1=C(C)N(Cc2cccc(C(F)(F)F)c2)C(=NCc2ccc(OC)cc2)NC1c1cccc(F)c1 (stereo unspecified) | · | · | 35* | · | · | 4
Cc1ccc(C(=O)NC2(O)C(=O)c3ccccc3C2=O)cc1C | 2 | 68* | 49* | -2 | 1 | 27 | GFP chromophore=12*
O=C1NCCCC1C(=O)NN=Cc1ccccc1 (stereo unspecified) | 5 | · | · | · | · | ·
O=C(CC(=O)NN=Cc1ccccc1[N+](=O)[O-])NCCc1ccccc1 | -8 | · | · | · | · | ·
CC1=NN(c2ccc(C(=O)O)cc2)C(=O)/C1=C\c1ccc(OC(=O)c2cccs2)cc1 | 0 | 93* | 55* | 98 | 2 | 7 | GFP chromophore=2.6*
Nn1cnnc1N/N=C/c1ccc(Cl)c([N+](=O)[O-])c1 | · | 59* | 99* | -5 | 0 | 10 | GFP chromophore=25*
COc1ccc2nc(-c3ccco3)c(-c3ccco3)nc2c1 | 13 | -92 | 63* | 0 | 1 | -15
Nc1cccc2c1C(=O)N(Cc1cccc(Cl)c1)C2=O | 7 | i | -3 | 8 | 5 | ·
CC1(C(=O)NCc2cccc3ccccc23)CCN1Cc1ccc(OC(F)(F)F)cc1 (stereo unspecified) | · | · | 34* | · | · | 17
C#CCOCCOCCOCCNc1nc(N2CCN(C(=O)C(Cc3ccc(O)cc3)n3cc(C(N)C(C)CC)nn3)CC2)nc(N2CCN(C(=O)C(C(C)CC)n3cc(C(N)COC(=O)C(F)(F)F)nn3)CC2)n1 (stereo unspecified) | 7 | · | · | · | · | ·
NCCCCC1CNC(=O)C(=O)N1CC1CCCCC1 (stereo unspecified) | 15 | · | · | · | · | ·
c1ccc(NN=C2c3ccccc3-c3ccccc32)cc1 | 16 | · | -7 | · | 2 | ·
CCOc1cc(/C=C2/C(=O)N(c3ccccc3)N=C2C)ccc1OC(=O)c1ccco1 | 2 | 78* | 68* | 90 | 0 | -2 | GFP chromophore=2.7*
Cc1ccc(C)c(S(=O)(=O)/N=C2\C=C(NS(=O)(=O)c3ccccc3)C(=O)c3ccccc32)c1 | · | 75* | 30* | 1 | -1 | 25 | GFP chromophore=5.4*
CC(C)CCOP(=O)(c1ccc(N(C)C)cc1)C(O)c1ccccc1F (stereo unspecified) | 2 | 1 | 6 | -2 | 1 | ·
COCc1c(C(=O)NN=C(C)c2ccccc2)nnn1-c1nonc1N | -6 | · | · | · | · | ·
CCCCCCCCCCCCCCCCn1cc[n+](C)c1 | 12 | 48* | 39* | 95 | 3 | 50* | GFP chromophore=12*
COc1ccc(S(=O)(=O)/N=C2\C=C(Nc3ccc(O)cc3)C(=O)c3ccccc32)cc1 | · | 93* | 110* | 15 | -1 | 105* | GFP chromophore=0.34*
Cc1[nH]n(-c2ccccc2)c(=O)c1C=NNc1nncc(-c2ccccc2)n1 | -9 | · | · | · | · | ·
CCc1ccc(S(=O)(=O)/N=C2\C=C(NS(=O)(=O)c3ccccc3)C(=O)c3ccccc32)cc1 | 15 | 34* | 54* | · | -1 | 11 | GFP chromophore=4*
CCOC(=O)C1=CCC(c2cc3ccc(OC)cc3n2C)N(S(=O)(=O)c2ccc(C)cc2)C1C(=O)OCC (stereo unspecified) | 6 | · | · | · | · | ·
